Inconclusive results are not listed. Active and inactive are the calls of the source.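 How the source made its calls, unless noted: active means normalized viability below 100% at a tested concentration; inactive means the rest.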
What was measured:
[1] = growth inhibition of DIPG glioma cells, dose response, cell-based, SU-DIPG-XVII, MIPE5.0, CellTiter-Glo, qHTS (AID 1347060; cut-off not given, nearly all actives have AC50 up to about 26 µM;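 further: cells exposed to compound for 48 hours before viability readout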); conditions: SU-DIPG-XVII viability, CellTiter-Glo ATP luminescence
[2] = growth inhibition of DIPG glioma cells, dose response, cell-based, SU-DIPG-XIII, MIPE4.0, CellTiter-Glo, qHTS (AID 1347061; cut-off not given, nearly all actives have AC50 up to about 37 µM;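 further: cells exposed to compound for 48 hours before readout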); conditions: SU-DIPG-XIII viability, CellTiter-Glo ATP luminescence
[3] = growth inhibition of DIPG glioma cells, dose response, cell-based, JHH-DIPG-1, MIPE4.0, CellTiter-Glo, qHTS (AID 1347062; cut-off not given, nearly all actives have AC50 up to about 27 µM;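 further: cells exposed to compound for two days before readout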); conditions: JHH-DIPG-1 viability, CellTiter-Glo ATP luminescence
[4] = growth inhibition of DIPG glioma cells, dose response, cell-based, SU-DIPG-IV, MIPE4.0, CellTiter-Glo, qHTS (AID 1347063; cut-off not given, nearly all actives have AC50 up to about 30 µM;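 further: compound exposure lasted 48 hours before the viability readout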); conditions: SU-DIPG-IV viability, CellTiter-Glo ATP luminescence
[5] = growth inhibition of DIPG glioma cells, dose response, cell-based, SU-DIPG-XIII, MIPE5.0, CellTiter-Glo, qHTS (AID 1347064; cut-off not given, nearly all actives have AC50 up to about 23 µM;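 further: cells exposed to compound for 48 hours before the viability read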); conditions: SU-DIPG-XIII viability, CellTiter-Glo ATP luminescence
[6] = viability loss in pontine glioma line – cell-based, SU-DIPG-XXV, MIPE5.0, CellTiter-Glo, qHTS, dose response (AID 1347065; cut-off not given, nearly all actives have AC50 up to about 26 µM;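 further: cells exposed to compound for 48 hours before ATP readout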); conditions: CellTiter-Glo ATP luminescence
[7] = SU-DIPG-VI glioma cell viability, MIPE4.0 library, CellTiter-Glo luminescence, qHTS (AID 1347066; cut-off not given, nearly all actives have AC50 up to about 30 µM;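 further: cells exposed to compound for 48 hours before readout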); conditions: CellTiter-Glo ATP luminescence
[8] = JHH-DIPG-1 glioma cell viability, MIPE5.0 library, CellTiter-Glo luminescence, qHTS (AID 1347067; cut-off not given, nearly all actives have AC50 up to about 26 µM;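 further: cells exposed to compound for 48 hours before readout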); conditions: JHH-DIPG-1 glioma viability, CellTiter-Glo ATP luminescence
[9] = SU-DIPG-XXV glioma cell viability, MIPE5.0 library, qHTS (AID 1347068; cut-off not given, nearly all actives have IC50 up to about 30 µM;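 further: cells exposed to compound for 48 hours before viability readout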)
[10] = sensitizers of A549 cells to miR-34 induction, primary screen, imaging, A549 dox-inducible miR-34, nuclei and caspase counts (AID 1347080;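 active means compounds whose cell count with miR-34 switched on is under 0.7 times the count with it off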); conditions: A549 miR-34 inducible, Hoechst nuclei count, 48 h
[11] = modifiers of HSF1 nuclear foci, imaging, Selleck Cancer Library (AID 1347162; in the data active means plate-normalised HSF1 focus index below about 0.46); conditions: human cells, at 10 µM; SSMD: measured here: HSF1 foci SSMD mean; cell count: measured here: cell number; plate-normalised HSF1 focus index: stronger effect = lower value
[12] = survival rescue of mitochondrial mutant cells in low glucose, primary screen, MELAS cybrids, Rieske KO mouse fibroblasts, CellTiter-Glo (AID 1508586;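 active means mean z-score across replicates of 1.96 or higher in either the MELAS or the Rieske mutant cell line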;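 further: z relative to plate mean and SD of compound and empty wells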)
[13] = ovarian cancer cell viability with rucaparib, profiling panel, oncology-focused library, rucaparib conditional (AID 1508598); conditions: patient-derived ovarian cancer cells, CellTiter-Glo viability, 144 h, stronger effect = lower value
[14] = LFS_MB_P medulloblastoma growth inhibition, cell-based, chromothripsis tumors, cisplatin or BGB combos (AID 1671449; in the data active means inhibition above about 80%;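 further: cells exposed for 96 hours; 0% = vehicle DMSO and 100% = killing by high DMSO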); conditions: LFS_MB_P medulloblastoma cells
[15] = HDN33 neuroblastoma growth inhibition, cell-based, chromothripsis tumors, cisplatin or BGB combos (AID 1671450; in the data active means inhibition above about 80%;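 further: cells exposed to compound for four days; 0% = vehicle DMSO and 100% = cell killing by high DMSO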); conditions: HDN33 neuroblastoma cells, stronger effect = higher value
[16] = ICB984 medulloblastoma cell growth inhibition, synergistic combos for chromothripsis tumors, cisplatin or BGB combos (AID 1671451; call rule not given here;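 further: cells exposed for 96 hours before readout; 0% = vehicle DMSO and 100% = killing by high DMSO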); conditions: ICB984 medulloblastoma cells, drug combinations, stronger effect = higher value
[17] = HTB85 osteosarcoma cell growth inhibition, synergistic combos for chromothripsis tumors, BGB or cisplatin IC20 combos (AID 1671453; in the data active means inhibition above about 80%;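 further: cells exposed for 96 hours before readout; 0% = vehicle DMSO and 100% = high DMSO killing control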); conditions: HTB85 osteosarcoma cells, drug combinations, stronger effect = higher value
[18] = stronger effect = lower value, cell number ratio, induced over uninduced
[19] = measured here: relative caspase fold change +Dox/-Dox
[20] = measured here: total cells with miR-34 induction, stronger effect = lower value
[21] = measured here: total cells without miR-34 induction
[22] = MELAS cybrid survival, CellTiter-Glo 48 h, stronger effect = higher value
[23] = Rieske KO mouse fibroblast survival, CellTiter-Glo 72 h
[24] = at 0.000305 µM, OCI-C5x cells, with rucaparib 10 µM, 100% = cells with rucaparib alone
[25] = at 0.000305 µM, OCI-C5x cells, without rucaparib
[26] = at 0.000305 µM, OCI-P5x cells, with rucaparib 20 µM, 100% = cells with rucaparib alone
[27] = at 0.000305 µM, OCI-P5x cells, without rucaparib
[28] = at 0.00122 µM, OCI-C5x cells, with rucaparib 10 µM, 100% = cells with rucaparib alone
[29] = at 0.00122 µM, OCI-C5x cells, without rucaparib
[30] = at 0.00122 µM, OCI-P5x cells, with rucaparib 20 µM, 100% = cells with rucaparib alone
[31] = at 0.00122 µM, OCI-P5x cells, without rucaparib
[32] = at 0.00488 µM, OCI-C5x cells, with rucaparib 10 µM, 100% = cells with rucaparib alone
[33] = at 0.00488 µM, OCI-C5x cells, without rucaparib
[34] = at 0.00488 µM, OCI-P5x cells, with rucaparib 20 µM, 100% = cells with rucaparib alone
[35] = at 0.00488 µM, OCI-P5x cells, without rucaparib
[36] = at 0.0195 µM, OCI-C5x cells, with rucaparib 10 µM, 100% = cells with rucaparib alone
[37] = at 0.0195 µM, OCI-C5x cells, without rucaparib
[38] = at 0.0195 µM, OCI-P5x cells, with rucaparib 20 µM, 100% = cells with rucaparib alone
[39] = at 0.0195 µM, OCI-P5x cells, without rucaparib
[40] = at 0.0781 µM, OCI-C5x cells, with rucaparib 10 µM, 100% = cells with rucaparib alone
[41] = at 0.0781 µM, OCI-C5x cells, without rucaparib
[42] = at 0.0781 µM, OCI-P5x cells, with rucaparib 20 µM, 100% = cells with rucaparib alone
[43] = at 0.0781 µM, OCI-P5x cells, without rucaparib
[44] = at 0.313 µM, OCI-C5x cells, with rucaparib 10 µM, 100% = cells with rucaparib alone
[45] = at 0.313 µM, OCI-C5x cells, without rucaparib
[46] = at 0.313 µM, OCI-P5x cells, with rucaparib 20 µM, 100% = cells with rucaparib alone
[47] = at 0.313 µM, OCI-P5x cells, without rucaparib
[48] = at 1.25 µM, OCI-C5x cells, with rucaparib 10 µM, 100% = cells with rucaparib alone
[49] = at 1.25 µM, OCI-C5x cells, without rucaparib
[50] = at 1.25 µM, OCI-P5x cells, with rucaparib 20 µM, 100% = cells with rucaparib alone
[51] = at 1.25 µM, OCI-P5x cells, without rucaparib
[52] = at 5 µM, OCI-C5x cells, with rucaparib 10 µM, 100% = cells with rucaparib alone
[53] = at 5 µM, OCI-C5x cells, without rucaparib
[54] = at 5 µM, OCI-P5x cells, with rucaparib 20 µM, 100% = cells with rucaparib alone
[55] = at 5 µM, OCI-P5x cells, without rucaparib

CC(=O)Nc1nc(C)c(-c2ccc(Cl)c(S(=O)(=O)NCCO)c2)s1
27.3%: inhibition ([16]; cisplatin combo, at 0.05 µM)
8.49%: inhibition ([17]; measured here: with cisplatin IC20, at 0.5 µM)
46.6%: inhibition ([17]; single agent, at 5 µM)
3.46%: inhibition ([16]; BGB IC40 combo, at 0.005 µM)
2.87%: inhibition ([16]; cisplatin combo, at 5 µM)
-7.74%: inhibition ([14]; measured here: combination with BGB IC40, at 0.05 µM)
-19.5%: inhibition ([16]; cisplatin combo, at 0.5 µM)
24.2%: inhibition ([15]; measured here: with cisplatin IC20 combination, at 0.5 µM)
-5.45%: inhibition ([16]; BGB IC20 combo, at 0.005 µM)
37%: inhibition ([15]; cisplatin combo, at 5 µM)
45%: inhibition ([15]; single agent, at 5 µM)
30.2%: inhibition ([17]; measured here: with cisplatin IC20, at 5 µM)
42.2%: inhibition ([17]; measured here: with BGB IC20, at 5 µM)
-29.7%: inhibition ([14]; measured here: combination with BGB IC20, at 0.005 µM)
0.869: fold change [10, 19]
3490: cell count [10, 20]
2.06: SSMD [11]
active: AC50 [1] 10500 nM | AC50 [2] 7430 nM | AC50 [3] 13200 nM | AC50 [4] 2090 nM | AC50 [5] 14800 nM | AC50 [6] 6610 nM | AC50 [7] 2640 nM | AC50 [8] 16600 nM | IC50 [9] 16600 nM | viability [13, 30] 85.2% | viability [13, 34] 92.4% | viability [13, 38] 99.1% | viability [13, 40] 90.4% | viability [13, 42] 89.5% | viability [13, 44] 93.3% | viability [13, 46] 88.3% | viability [13, 48] 95.9% | viability [13, 50] 92.7% | viability [13, 52] 94.4% | viability [13, 54] 39.1% | viability [13, 55] 60.5%
30.7%: inhibition ([16]; BGB IC40 combo, at 0.05 µM)
13.7%: inhibition ([15]; measured here: with BGB IC20 combination, at 0.5 µM)
11.8%: inhibition ([17]; measured here: with BGB IC20, at 0.5 µM)
3300: cell count [10, 21]
-52.3%: inhibition ([14]; measured here: combination with cisplatin, at 0.5 µM, stronger effect = higher value)
18.5%: inhibition ([15]; BGB combo, at 5 µM)
5.64%: inhibition ([16]; measured here: 5 uM single agent, at 5 µM)
1.03: z-score [12, 23]
inactive: fold change [10, 18] 1.06 | plate-normalised HSF1 focus index [11] 1.13 | z-score [12, 22] -0.084 | viability [13, 24] 113% | viability [13, 25] 119% | viability [13, 26] 110% | viability [13, 27] 117% | viability [13, 28] 102% | viability [13, 29] 126% | viability [13, 31] 107% | viability [13, 32] 109% | viability [13, 33] 123% | viability [13, 35] 112% | viability [13, 36] 103% | viability [13, 37] 120% | viability [13, 39] 115% | viability [13, 41] 125% | viability [13, 43] 107% | viability [13, 45] 116% | viability [13, 47] 108% | viability [13, 49] 122% | viability [13, 51] 110% | viability [13, 53] 132% | inhibition ([14]; at 0.5 µM, stronger effect = higher value) -45.2% | inhibition ([15]; at 0.5 µM) 22.6% | inhibition ([16]; at 0.5 µM) -2.76% | inhibition ([17]; at 0.5 µM) 10.5%
-42%: inhibition ([14]; measured here: combination with BGB IC40, at 0.005 µM)
23.5%: inhibition ([14]; measured here: combination with cisplatin, at 5 µM, stronger effect = higher value)
7480: cell count [11]

COCCn1c2c([n+](Cc3cnccn3)c1C)C(=O)c1ccccc1C2=O
inactive: fold change [10, 18] 1.7 | z-score [12, 22] -0.74 | viability [13, 26] 116% | viability [13, 27] 108% | viability [13, 30] 128% | viability [13, 34] 114%
936: cell count [10, 20]
active: AC50 [1] 9.34 nM | AC50 [2] 66.2 nM | AC50 [3] 46.9 nM | AC50 [4] 14.8 nM | AC50 [5] 1.66 nM | AC50 [6] 26.3 nM | AC50 [7] 23.5 nM | AC50 [8] 105 nM | IC50 [9] 29.5 nM | viability [13, 24] 92.6% | viability [13, 25] 88.5% | viability [13, 28] 88.5% | viability [13, 29] 93.8% | viability [13, 31] 99.4% | viability [13, 32] 90.5% | viability [13, 33] 91.8% | viability [13, 35] 49.6% | viability [13, 36] 83% | viability [13, 37] 14.6% | viability [13, 38] 61.5% | viability [13, 39] 8.64% | viability [13, 40] 11% | viability [13, 41] 3.7% | viability [13, 42] 18.6% | viability [13, 43] 1.55% | viability [13, 44] 3.83% | viability [13, 45] 2.36% | viability [13, 46] 1.82% | viability [13, 47] 0.757% | viability [13, 48] 2.25% | viability [13, 49] 1.76% | viability [13, 50] 1.09% | viability [13, 51] 0.567% | viability [13, 52] 0.969% | viability [13, 53] 1.42% | viability [13, 54] 0.522% | viability [13, 55] 0.371%
0.996: fold change [10, 19]
-2.86: z-score [12, 23]
551: cell count [10, 21]

— PubChem BioAssay
